# The supplement of paper PMC8975748
# Counter-ions that a name gives are not always drawn.
# Tested on: Saccharomyces cerevisiae BY4741 SeMeCo community
# Test: z-score of subpopulation abundance vs DMSO median, subpopulation auxotrophic for LUM; higher = larger share of this subpopulation than in DMSO controls
# Conditions: 10 µM; 24 h; SM minimal medium; subpopulation (auxotrophy): LUM
# Experimental: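 Fluorescent four-plasmid SeMeCo (self-establishing metabolically cooperating S. cerevisiae BY4741 community; plasmids pH-mRuby2, pL-mWasabi, pU-eCFP, pM-TagRFP657) was grown 24 h in minimal SM medium with each Selleck FDA-approved drug at 10 µM in 384-well plates. Cells were fixed and imaged by high-content confocal microscopy. For each auxotrophic subpopulation (and the prototroph), a z-score gives the deviation from the DMSO vehicle-control population median.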
row,Structure (SMILES),z-score of subpopulation abundance
1,CO[C@@H]1[C@@H](O[C@@H]2O[C@H](C)[C@@H](O[C@H]3C[C@@](C)(O)[C@@H](O)[C@H](C)O3)[C@H](N(C)C)[C@H]2O)[C@@H](CC=O)C[C@@H](C)[C@@H](O[C@H]2CC[C@H](N(C)C)[C@@H](C)O2)/C=C/C=C/C[C@@H](C)OC(=O)C[C@H]1OC(C)=O [Acetylspiramycin (ASPM)],1.09
2,COC(=O)C1=C(C)NC(C)=C(C(=O)OCCN(C)Cc2ccccc2)C1c1cccc([N+](=O)[O-])c1 (stereo not given) [Nicardipine HCl],-0.01
3,Cc1ccnc(NS(=O)(=O)c2ccc(N)cc2)n1 [Sulfamerazine],0.98
4,CC[N+](CC)(CC)CC [Tetraethylammonium bromide],0.28
5,CN(C/C=C/C#CC(C)(C)C)Cc1cccc2ccccc12 [Terbinafine HCl],0.47
6,CC[C@H](C)[C@H](N)C1=N[C@H](C(=O)N[C@@H](CC(C)C)C(=O)N[C@H](CCC(=O)O)C(=O)N[C@H](C(=O)N[C@H]2CCCCNC(=O)[C@H](CC(N)=O)NC(=O)[C@@H](CC(=O)O)NC(=O)[C@H](Cc3cnc[nH]3)NC(=O)[C@@H](Cc3ccccc3)NC(=O)[C@H]([C@@H](C)CC)NC(=O)[C@@H](CCCN)NC2=O)[C@@H](C)CC)CS1 [Bacitracin],0.84
7,C[C@H]1O[C@@H](O[C@H]2[C@@H](O)C[C@H](O[C@H]3[C@@H](O)C[C@H](O[C@H]4CC[C@@]5(C)[C@H](CC[C@@H]6[C@@H]5C[C@@H](O)[C@]5(C)[C@@H](C7=CC(=O)OC7)CC[C@]65O)C4)O[C@@H]3C)O[C@@H]2C)C[C@H](O)[C@@H]1O [Digoxin],-0.61
8,CN1CCN(c2cc3c(cc2F)c(=O)c(C(=O)O)cn3-c2ccc(F)cc2)CC1 [Difloxacin hydrochloride],-0.26
9,CCn1cc(C(=O)O)c(=O)c2ccc(C)nc21 [Nalidixic acid],-0.71
10,CN[C@H](CC(C)C)C(=O)N[C@H]1C(=O)N[C@@H](CC(N)=O)C(=O)N[C@H]2C(=O)N[C@H]3C(=O)N[C@H](C(=O)N[C@H](C(=O)O)c4cc(O)cc(O)c4-c4cc3ccc4O)[C@H](O)c3ccc(c(Cl)c3)Oc3cc2cc(c3O[C@@H]2O[C@H](CO)[C@@H](O)[C@H](O)[C@H]2O[C@H]2C[C@](C)(N)[C@H](O)[C@H](C)O2)Oc2ccc(cc2Cl)[C@H]1O [Vancomycin HCl],-0.38
11,CC(C)NC(=N)NC(=N)Nc1ccc(Cl)cc1 [Proguanil],-0.3
12,O=[N+]([O-])c1ccc(O)c2ncccc12 [Nitroxoline],11
13,Cc1cc(-c2ccc(/N=N/c3ccc4c(S(=O)(=O)O)cc(S(=O)(=O)O)c(N)c4c3O)c(C)c2)ccc1/N=N/c1ccc2c(S(=O)(=O)O)cc(S(=O)(=O)O)c(N)c2c1O [Evans Blue],-5.24
14,CCCCCCCCCC(=O)N[C@@H](Cc1c[nH]c2ccccc12)C(=O)N[C@H](CC(N)=O)C(=O)N[C@@H](CC(=O)O)C(=O)N[C@@H]1C(=O)NCC(=O)N[C@@H](CCCN)C(=O)N[C@@H](CC(=O)O)C(=O)N[C@H](C)C(=O)N[C@@H](CC(=O)O)C(=O)NCC(=O)N[C@H](CO)C(=O)N[C@@H]([C@H](C)CC(=O)O)C(=O)N[C@@H](CC(=O)c2ccccc2N)C(=O)O[C@@H]1C [Daptomycin],1.02
15,COc1ccc2c3c1O[C@H]1C[C@@H](O)C=C[C@@]31CCN(C)C2 [Galanthamine],1.02
16,NCC[C@H](O)C(=O)N[C@@H]1C[C@H](N)[C@@H](O[C@H]2O[C@H](CN)[C@@H](O)[C@H](O)[C@H]2O)[C@H](O)[C@H]1O[C@H]1O[C@H](CO)[C@@H](O)[C@H](N)[C@H]1O [Amikacin disulfate],-0.03
17,Cc1cccc(C)c1NC(=O)C1CCCCN1C (stereo not given) [Mepivacaine HCl],0.38
18,COCCCOc1ccnc(C[S+]([O-])c2nc3ccccc3[nH]2)c1C (stereo not given) [Rebeprazole sodium],0.11
19,NC(=O)N1c2ccccc2CC(=O)c2ccccc21 [Oxcarbazepine],0.55
20,C[C@]12CC[C@@H]3c4ccc(O)cc4C[C@@H](CCCCCCCCC[S+]([O-])CCCC(F)(F)C(F)(F)F)[C@H]3[C@@H]1CC[C@@H]2O (stereo not given in full) [Fulvestrant],1.7

row,Structure (SMILES),z-score of subpopulation abundance
1,CNCC[C@@H](Oc1ccccc1C)c1ccccc1 [Atomoxetine HCl],0.05
2,CCN(CC)CCOC(=O)c1ccc(N)cc1 [Procaine HCl],0.14
3,OCCOc1ccc(/C(=C(/CCCl)c2ccccc2)c2ccccc2)cc1 [Ospemifene],-0.52
4,CC[C@H](C)C(=O)O[C@H]1C[C@@H](C)C=C2C=C[C@H](C)[C@H](CC[C@@H]3C[C@@H](O)CC(=O)O3)[C@H]21 [Lovastatin],0.48
5,CC(=O)O[C@]1(C(C)=O)CC[C@H]2[C@@H]3C[C@H](C)C4=CC(=O)CC[C@]4(C)[C@H]3CC[C@@]21C [Medroxyprogesterone acetate],-0.28
6,C[C@H]1NCc2cc(-c3ccc4c(=O)c(C(=O)O)cn(C5CC5)c4c3OC(F)F)ccc21 [Garenoxacin],0.75
7,CO/N=C1\C[C@]2(C[C@@H]3C[C@@H](C/C=C(\C)C[C@@H](C)/C=C/C=C4\CO[C@@H]5[C@H](O)C(C)=C[C@@H](C(=O)O3)[C@]45O)O2)O[C@H](/C(C)=C/C(C)C)[C@H]1C [Moxidectin],0.37
8,Cc1c(OCC(F)(F)F)ccnc1C[S@@+]([O-])c1nc2ccccc2[nH]1 [Dexlansoprazole],0.16
9,CN(C)CCc1c[nH]c2ccc(CS(=O)(=O)N3CCCC3)cc12 [Almotriptan Malate],-0.23
10,"CO[C@H]1C[C@@H]2CC[C@@H](C)[C@@](O)(O2)C(=O)C(=O)N2CCCC[C@H]2C(=O)O[C@H]([C@H](C)C[C@@H]2CC[C@@H](OP(C)(C)=O)[C@H](OC)C2)CC(=O)[C@H](C)/C=C(\C)[C@@H](O)[C@@H](OC)C(=O)[C@H](C)C[C@H](C)/C=C/C=C/C=C/1C [Ridaforolimus (Deforolimus, MK-8669)]",11
11,N/C(=N\N=C\c1ccc(Cl)cc1)N/N=C/c1ccc(Cl)cc1 [Robenidine Hydrochoride],7.91
12,CC(=O)Oc1ccc(C(=C2CCCCC2)c2ccc(OC(C)=O)cc2)cc1 [Cyclofenil],-0.06
13,CC(C)(C)C1CCC(CC2=C(O)c3ccccc3C(=O)C2=O)CC1 (stereo not given) [Buparvaquone],0.35
14,CC(=O)NO [Acetohydroxamic acid],1.04
15,CN1[C@@H]2CC[C@H]1C[C@@H](OC(c1ccccc1)c1ccccc1)C2 [Benztropine mesylate],-0.36
16,Clc1ccc(CCC(Cn2ccnc2)Sc2c(Cl)cccc2Cl)cc1 (stereo not given) [Butoconazole],3.75
17,CN1[C@@H]2CC[C@H]1C[C@@H](OC(=O)c1c[nH]c3ccccc13)C2 [Tropisetron],1.16
18,CCCNCC(O)COc1ccccc1C(=O)CCc1ccccc1 (stereo not given) [Propafenone HCl],0.61
19,COc1cccc2c1C(=O)c1c(O)c3c(c(O)c1C2=O)CC(O)(C(=O)CO)CC3OC1CC(N)C(O)C(C)O1 (stereo not given) [Doxorubicin (Adriamycin) HCl],4.19
20,Cc1onc(-c2ccccc2)c1-c1ccc(S(N)(=O)=O)cc1 [Valdecoxib],-0.21
